Laboratory results taken from PubChem BioAssay.
Active and inactive are the calls of the source.

Columns and labels:
[1] = optical density shifts of acrAB sulA E. coli – strain DRC41, OD650, 48 h, E. coli filamentation inducer project, primary screen (AID 1152); conditions: higher = more signal, called active from +8 up or from −8 down;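 note: E. coli MC1000 strain DRC41 lacking acrAB efflux pump and sulA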
[2] = probe aLefty1 binding on compound microarray – biochemical, small-molecule microarray, 635/667 nm fluorescence, primary screen (AID 1153); conditions: higher = more signal;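 note: score merges spot fluorescence with signal-to-noise ratio from the scanned slide images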
[3] = plasmodial surface anion channel blockers, osmotic lysis – cell-based, P. falciparum Indochina, OD700, 1 h, primary screen (AID 1154); conditions: P. falciparum Indochina infected RBC osmotic lysis, higher = more signal, called active from +8 up or from −8 down
[4] = plasmodial surface anion channel blockers, osmotic lysis – cell-based, P. falciparum Indochina, OD700, 2 h, primary screen (AID 1155);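 note: lysis reports solute entry through the parasite surface anion channel PSAC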; conditions: P. falciparum Indochina infected erythrocytes, higher = more signal, called active from +8 up or from −8 down
[5] = changes in parasitized red cell lysis, either direction – P. falciparum Indochina, OD700, 3 h, PSAC antagonist project, primary screen (AID 1156); conditions: P. falciparum-infected erythrocytes, osmotic lysis, higher = more signal, called active from +8 up or from −8 down
[6] = plasmodial surface anion channel blockers, osmotic lysis – cell-based, P. falciparum Indochina, OD700, 18 h, primary screen (AID 1157); conditions: P. falciparum Indochina infected erythrocytes, osmotic lysis OD700, 18 h; higher = more signal, called active from +8 up or from −8 down
[7] = S6 kinase pathway phospho-S6 level changes – cell-based, A549, cytoblot, luminescence, serum-stimulated, primary screen (AID 1158); conditions: 5 h, higher = more signal;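 note: serum-stimulated A549 lung adenocarcinoma cells; signal is phosphorylated S6 detected by cytoblot immunostaining with HRP secondary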
[8] = target: NADPH oxidase 2 (Homo sapiens) (UniProt P04839); assay: compounds shifting NOX2 Amplex Red fluorescence – cell-based, HEK293-NOX2, PMA-stimulated, NOX inhibitor project, primary screen (AID 1159); conditions: 45 min, higher = more signal, called active from +8 up or from −8 down; note: test concentration not given here
[9] = target: NADPH oxidase 4 (Homo sapiens) (UniProt Q9NPH5); assay: compounds shifting NOX4 Amplex Red fluorescence – cell-based, HEK293-NOX4, tetracycline-induced, NOX inhibitor project, primary screen (AID 1160); conditions: HEK293-NOX4, Amplex Red H2O2 fluorescence, 45 min; higher = more signal, called active from +8 up or from −8 down
[10] = target: NADPH oxidase 5 (Homo sapiens) (UniProt Q96PH1); assay: compounds shifting NOX5 Amplex Red fluorescence – cell-based, HEK293-NOX5, NOX inhibitor project, primary screen (AID 1161); conditions: HEK293-NOX5, ionomycin, 45 min, higher = more signal
[11] = compound effects on lung adenocarcinoma cell viability – A549, calcein-AM fluorescence, 48 h, basal, profiling panel (AID 1162); conditions: higher = more signal; note: test concentration not given here
[12] = compound effects on differentiated 3T3-L1 adipocyte viability – cell-based, 3T3-L1 adipocytes, calcein-AM fluorescence, 48 h, basal, profiling panel (AID 1163); conditions: 3T3-L1 adipocytes viability, higher = more signal; note: test concentration not given here
[13] = compound effects on hepatocellular carcinoma cell viability – HepG2, calcein-AM fluorescence, 48 h, basal, profiling panel (AID 1164); conditions: higher = more signal; note: test concentration not given here
[14] = compound effects on multiple myeloma cell viability – MM1S, calcein-AM fluorescence, 48 h, basal, profiling panel (AID 1165); conditions: higher = more signal; note: test concentration not given here
[15] = calcein-AM signal in unstimulated myeloma cells – cell-based, calcein-AM fluorescence, 48 h, PK04 Diversity Set, profiling panel (AID 1166); conditions: RPMI8226 myeloma viability, higher = more signal;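 note: cells grown under basal conditions without added stimulus; test concentration not given here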
[16] = JC-1 mitochondrial signal, unstimulated HepG2 cells – cell-based, JC-1 fluorescence, 24 h, 100 nL compound, profiling panel (AID 1167); conditions: HepG2 mitochondrial potential, higher = more signal; note: test concentration not given here
[17] = JC-1 mitochondrial signal, unstimulated adipocytes – cell-based, JC-1 fluorescence, 3T3-L1 adipocytes, 24 h, 100 nL compound, profiling panel (AID 1168); conditions: JC-1 mitochondrial fluorescence, higher = more signal, called active from +8 up or from −8 down; note: test concentration not given here
[18] = JC-1 mitochondrial signal, unstimulated myeloma cells – cell-based, JC-1 fluorescence, RPMI8226, 24 h, 100 nL compound, profiling panel (AID 1169); conditions: JC-1 mitochondrial potential fluorescence, higher = more signal; note: test concentration not given here
[19] = JC-1 mitochondrial signal, unstimulated MM1S myeloma – cell-based, JC-1 fluorescence, 24 h, 100 nL compound, profiling panel (AID 1170); conditions: MM1S mitochondrial potential, higher = more signal; note: test concentration not given here
[20] = resazurin metabolic signal in A549 cells – cell-based, resazurin fluorescence, 24 h, PK04 Diversity Set, profiling panel (AID 1171); conditions: A549 viability, higher = more signal, called active from +8 up or from −8 down; note: test concentration not given here

Chain of NADPH oxidase 4 (Homo sapiens) (Q9NPH5 whole entry, looked up): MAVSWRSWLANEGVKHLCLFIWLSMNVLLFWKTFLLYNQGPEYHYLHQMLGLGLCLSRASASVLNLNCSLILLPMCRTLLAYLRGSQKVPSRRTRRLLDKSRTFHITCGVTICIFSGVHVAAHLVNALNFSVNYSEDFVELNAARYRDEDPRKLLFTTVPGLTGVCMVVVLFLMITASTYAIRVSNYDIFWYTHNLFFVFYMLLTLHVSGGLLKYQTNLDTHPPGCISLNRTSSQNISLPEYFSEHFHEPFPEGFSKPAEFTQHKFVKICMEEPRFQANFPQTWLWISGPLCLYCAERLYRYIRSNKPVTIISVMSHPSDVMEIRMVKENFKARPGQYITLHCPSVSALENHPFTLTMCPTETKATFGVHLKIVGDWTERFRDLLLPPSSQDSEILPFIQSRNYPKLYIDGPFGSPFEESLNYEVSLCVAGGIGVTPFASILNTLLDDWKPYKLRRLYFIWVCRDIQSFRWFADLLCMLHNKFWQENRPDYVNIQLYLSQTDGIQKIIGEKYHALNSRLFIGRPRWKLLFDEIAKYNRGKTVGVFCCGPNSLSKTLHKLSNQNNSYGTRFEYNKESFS
Chain of NADPH oxidase 2 (Homo sapiens) (P04839 whole entry, looked up): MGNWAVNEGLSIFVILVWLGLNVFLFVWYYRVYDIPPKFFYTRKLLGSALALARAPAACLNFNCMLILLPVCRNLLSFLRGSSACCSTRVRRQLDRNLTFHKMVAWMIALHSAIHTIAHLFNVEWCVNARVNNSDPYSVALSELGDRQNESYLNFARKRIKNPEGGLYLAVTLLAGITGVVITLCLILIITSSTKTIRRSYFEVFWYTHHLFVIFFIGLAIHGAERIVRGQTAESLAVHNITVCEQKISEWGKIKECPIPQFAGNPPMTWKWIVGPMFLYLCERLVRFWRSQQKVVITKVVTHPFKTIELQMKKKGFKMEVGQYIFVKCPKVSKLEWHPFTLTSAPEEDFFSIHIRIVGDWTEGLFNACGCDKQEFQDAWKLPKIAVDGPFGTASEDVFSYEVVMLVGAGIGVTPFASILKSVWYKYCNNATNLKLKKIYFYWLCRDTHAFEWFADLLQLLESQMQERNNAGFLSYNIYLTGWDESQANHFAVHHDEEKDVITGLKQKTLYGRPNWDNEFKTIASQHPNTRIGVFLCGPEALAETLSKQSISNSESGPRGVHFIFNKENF
Chain of NADPH oxidase 5 (Homo sapiens) (Q96PH1 whole entry, looked up): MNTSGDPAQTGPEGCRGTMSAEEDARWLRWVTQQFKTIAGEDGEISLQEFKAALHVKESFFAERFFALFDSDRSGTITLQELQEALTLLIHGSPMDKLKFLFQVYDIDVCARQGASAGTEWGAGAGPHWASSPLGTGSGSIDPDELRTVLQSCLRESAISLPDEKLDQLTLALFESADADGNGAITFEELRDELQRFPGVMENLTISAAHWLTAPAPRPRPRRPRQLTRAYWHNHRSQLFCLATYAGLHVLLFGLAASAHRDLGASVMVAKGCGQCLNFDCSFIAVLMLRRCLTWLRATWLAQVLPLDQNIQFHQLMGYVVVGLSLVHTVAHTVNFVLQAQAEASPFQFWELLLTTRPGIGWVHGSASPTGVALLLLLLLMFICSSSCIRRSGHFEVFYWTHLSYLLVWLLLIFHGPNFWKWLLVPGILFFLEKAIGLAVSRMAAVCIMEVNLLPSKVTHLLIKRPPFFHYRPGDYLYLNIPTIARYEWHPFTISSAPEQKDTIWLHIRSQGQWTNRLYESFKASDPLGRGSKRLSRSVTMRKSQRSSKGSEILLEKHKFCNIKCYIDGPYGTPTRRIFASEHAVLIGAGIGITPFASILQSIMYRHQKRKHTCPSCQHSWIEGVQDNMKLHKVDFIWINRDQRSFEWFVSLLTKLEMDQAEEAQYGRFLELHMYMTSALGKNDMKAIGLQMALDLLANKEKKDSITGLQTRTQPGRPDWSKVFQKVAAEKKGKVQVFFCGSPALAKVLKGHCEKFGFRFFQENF

Compound	z-score [1]	composite z-score [2]	z-score [3]	z-score [4]	z-score [5]	z-score [6]	z-score [7]	z-score [8]	z-score [9]	z-score [10]	z-score [11]	z-score [12]	z-score [13]	z-score [14]	z-score [15]	z-score [16]	z-score [17]	z-score [18]	z-score [19]	z-score [20]
COc1cccc(C[C@H]2C[C@@H](CO[Si](C(C)C)(C(C)C)C(C)C)N3C(=O)[C@]4(C(C)=O)O[C@]23[C@H]2C(=O)N(C)C(=O)[C@H]24)c1	-1.09 (inactive)	-0.0713	4.02 (inactive)	0.867 (inactive)	-0.382 (inactive)	0.702 (inactive)	-0.267	0.083 (inactive)	0.451 (inactive)	0.146	-2.16	-0.206	-3.45	-2.93	-4.26	1.49	0.207 (inactive)	-1.05	-1.96	-1.41 (inactive)
C=CCC(OC(C)=O)[C@@H]1[C@@H](N(Cc2cc3ccccc3o2)C(=O)Cc2ccc(OC)cc2)c2cc(OCCCO)ccc2N1C(=O)c1ccc(-c2ccccc2)cc1 (stereo not given in full)	1.26 (inactive)	0.143	2.1 (inactive)	0.0881 (inactive)	0.821 (inactive)	0.432 (inactive)	0.78	0.125 (inactive)	-0.964 (inactive)	1.56	0.328	1.05	0.228	-0.841	-1.82	3.42	0.182 (inactive)	-0.392	0.415	-0.451 (inactive)
Cc1ccc(S[C@]2(C(=O)NCCN3CCOCC3)CC(=O)N(C3Cc4ccccc4C3)[C@@H]2c2ccc(CO)cc2)cc1	0.293 (inactive)	0.482	2.1 (inactive)	0.0757 (inactive)	0.62 (inactive)	0.375 (inactive)	-0.348	-0.66 (inactive)	-1.82 (inactive)	-1.58	-0.215	-0.143	-0.619	-0.0655	0.0047	0.699	0.242 (inactive)	0.794	-0.0188	0.665 (inactive)
COCCOC(=O)N1C(=O)[C@@]2(c3cc(C#CCCO)ccc31)[C@H](c1ccc(OCCO)cc1)N1[C@H](c3ccccc3)[C@H](c3ccccc3)OC(=O)[C@H]1[C@@H]2C(=O)N1CCc2cc(OC)c(OC)cc2C1	0.526 (inactive)	0.777	3.2 (inactive)	1.67 (inactive)	0.226 (inactive)	1.1 (inactive)	-0.354	0.898 (inactive)	1.01 (inactive)	1.23	-0.874	0.586	0.863	0.541	0.263	-0.0698	1.79 (inactive)	-0.299	-1.48	-0.533 (inactive)
CCOC(=O)C1=CC[C@@H](c2ccc(N(CC)CC)cc2)N(S(=O)(=O)c2ccc(C)cc2)[C@H]1c1ccc([N+](=O)[O-])cc1	-1.24 (inactive)	0.437	1.66 (inactive)	0.86 (inactive)	0.723 (inactive)	0.779 (inactive)	-0.779	0.599 (inactive)	-1.37 (inactive)	-0.131	-0.112	-1.19	0.203	-0.0595	-0.173	4.25	-0.114 (inactive)	-0.673	-0.609	0.325 (inactive)
COCC1=C([C@H](O)CCc2ccccc2)[C@H](CO)[C@@H]2C(=O)N(C)C(=O)[C@@H]2C1	1.87 (inactive)	-0.0691	9.45 (active)	1.29 (inactive)	-0.64 (inactive)	0.254 (inactive)	0.155	-0.58 (inactive)	0.371 (inactive)	0.4	0.803	-0.473	0.693	0.347	-0.243	0.618	-0.368 (inactive)	0.442	0.341	-0.515 (inactive)
CCOC(=O)C[C@H]1[C@H](OC(=O)c2ccc(C(=O)c3ccccc3)cc2)[C@@H](NC(=O)C2CCCCC2)c2cc(OCCCO)ccc2N1C(=O)Cc1ccc(OC)cc1	0.522 (inactive)	0.271	2.32 (inactive)	0.744 (inactive)	0.0357 (inactive)	-0.206 (inactive)	0.0093	-1.38 (inactive)	0.626 (inactive)	1.74	0.273	0.628	0.918	-0.4	-0.631	1.06	-0.76 (inactive)	0.368	-0.812	-0.0859 (inactive)
CCCN1C(=O)[C@@]2(Cc3ccccc3)N=C(c3ccc(OCCCO)cc3)O[C@H]2c2ccccc21	0.299 (inactive)	0.572	32.7 (active)	33.7 (active)	3.01 (inactive)	5.2 (inactive)	-0.149	-2.69 (inactive)	-0.584 (inactive)	-1.79	-1.54	0.778	-1.7	-2.34	-4.32	-0.214	1.18 (inactive)	-1.27	-0.647	-0.232 (inactive)
O=C1O[C@H](c2ccccc2)[C@H](c2ccccc2)N2[C@H]1[C@@H](C(=O)N1CCCCCCC1)[C@]1(C(=O)Nc3ccccc31)[C@H]2c1ccc(O)cc1	-0.0491 (inactive)	2.97	0.517 (inactive)	0.435 (inactive)	-0.882 (inactive)	0.19 (inactive)	-0.541	-4.42 (inactive)	-1.03 (inactive)	-3.4	0.416	0.759	0.757	-1.81	-2.71	-1.65	0.123 (inactive)	-0.536	0.385	-1.52 (inactive)
C/C=C/[C@@H](CCn1cc([C@H](O)c2ccccc2)nn1)[Si](C)(C)c1ccc(OC)cc1	0.703 (inactive)	0.121	5.3 (inactive)	1.06 (inactive)	2.04 (inactive)	0.473 (inactive)	0.201	0.257 (inactive)	-0.182 (inactive)	-2.21	-0.536	0.485	-0.713	-2.9	-3.1	-1.13	-0.255 (inactive)	-0.268	-0.462	0.372 (inactive)
NC(=O)[C@H]1[C@@H]2C(=O)O[C@@H](c3ccccc3)[C@@H](c3ccccc3)N2[C@@H](c2ccc(O)cc2)[C@]12C(=O)Nc1ccc(C#CC3(O)CCCCCC3)cc12	0.359 (inactive)	0.354	2.63 (inactive)	-0.436 (inactive)	0.67 (inactive)	-1.08 (inactive)	1.54	0.487 (inactive)	-0.429 (inactive)	-2.14	0.205	1.54	0.961	-1.13	-4.08	-1.39	-0.575 (inactive)	-0.808	-0.184	0.995 (inactive)
COCCCNC(=O)[C@]1(Cc2ccccc2)N=C(c2ccc(OCCCO)cc2)O[C@@H]1c1ccccc1N=[N+]=[N-]	1.1 (inactive)	0.334	31.9 (active)	27.3 (active)	2.49 (inactive)	2.24 (inactive)	1.44	-5.51 (inactive)	-2.84 (inactive)	-2.21	-1.8	1.77	-1.47	-1.78	-4.29	1.29	0.235 (inactive)	-1.1	-1.73	-1.09 (inactive)
CCOC(=O)C[C@H]1[C@H](OC(=O)Cc2ccc3c(c2)OCO3)[C@@H](NC(=O)c2ccccc2)c2cc(OCCCO)ccc2N1C(=O)c1ccc2ccccc2n1	2.15 (inactive)	0.031	6.69 (inactive)	-0.0918 (inactive)	-1.04 (inactive)	-1.23 (inactive)	0.873	-0.357 (inactive)	1.16 (inactive)	0.27	1.86	1.08	1.8	-0.198	-0.243	1.12	0.607 (inactive)	-0.156	-0.178	-1.38 (inactive)
Cc1ccccc1C(O)C1C=CC2C(=O)N(C)C(=O)C2N1Nc1ccc([N+](=O)[O-])cc1[N+](=O)[O-] (stereo not given)	-1.68 (inactive)	0.591	4.34 (inactive)	1.7 (inactive)	1.06 (inactive)	0.95 (inactive)	-1.32	-0.824 (inactive)	-1.23 (inactive)	0.487	0.544	-0.729	0.839	-1.04	-0.582	-1.57	-1.15 (inactive)	-0.0251	-1.09	-0.372 (inactive)
Cc1ccc(-c2cccc(=O)o2)cc1	-0.418 (inactive)	-0.237	5.81 (inactive)	1.02 (inactive)	-0.657 (inactive)	0.609 (inactive)	-0.102	0.498 (inactive)	-1.66 (inactive)	0.12	-0.104	0.796	-0.117	0.0881	-0.774	-1.35	-0.263 (inactive)	-0.177	-0.299	-0.0164 (inactive)
